A selection: hits, their analogues and other compounds. The true share with any hit is near 2.4%.
D2 antag: HTS Assay for Allosteric Antagonists of the Human D2 Dopamine Receptor: Primary Screen for Antagonists; D(2) dopamine receptor (Homo sapiens), P14416; 340,000 tested, 2% active; AID 485344, 2010; HEK293 TREx D2 cells, calcium flux, dopamine EC80; inhibition, % at 10 µM; in the data active = inhibition above about 30%; inactive = below that, where a call was filed
Target sequence (P14416 whole entry, looked up): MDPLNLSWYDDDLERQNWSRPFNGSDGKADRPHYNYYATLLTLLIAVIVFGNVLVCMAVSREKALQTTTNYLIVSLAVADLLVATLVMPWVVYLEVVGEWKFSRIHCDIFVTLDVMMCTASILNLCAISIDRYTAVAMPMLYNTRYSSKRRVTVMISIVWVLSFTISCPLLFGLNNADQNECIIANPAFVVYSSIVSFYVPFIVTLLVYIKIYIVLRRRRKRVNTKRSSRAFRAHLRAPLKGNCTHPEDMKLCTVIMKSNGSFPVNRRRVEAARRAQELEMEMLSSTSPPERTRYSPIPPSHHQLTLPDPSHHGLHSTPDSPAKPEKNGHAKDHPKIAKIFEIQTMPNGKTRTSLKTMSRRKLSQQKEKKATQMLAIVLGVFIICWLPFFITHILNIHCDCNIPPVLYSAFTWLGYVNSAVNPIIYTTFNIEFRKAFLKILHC
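Overnight-induced (tetracycline, 30 C) HEK293 T-REx cells carrying force-coupled D2 receive a no-wash calcium dye, then compound, then EC80 dopamine at 180 s; signals are read kinetically throughout.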
D2 PAM-1: Beta-Arrestin HTS for Positive Allosteric Modulators of the Human D2 Dopamine Receptor: Potentiators; D(2) dopamine receptor (Homo sapiens), P14416; DiscoveRx D2 beta-arrestin cells, luminescence, 90 min; 100% = 57 uM dopamine signal; potentiation, % (concentration not given with the values); 360,000 tested, 0.23% active; in the data active = potentiation above about 50%; inconclusive = mostly about 30% to 49%
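PathHunter beta-arrestin assay in DiscoveRx D2 cells. Compounds were added with an EC20 of dopamine (50 nM final) for 90 min at 37 deg C. Luminescence was read 1 h after detection reagent, with 57 uM dopamine as the EC100 control.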
D2 PAM-2: HTS Assay for Positive Allosteric Modulators of the Human D2 Dopamine Receptor: Primary Screen for Potentiators; potentiation, % at 10 µM; HEK293 T-REx D2, calcium flux, EC20 dopamine potentiation; 340,000 tested, 0.34% active; AID 485347, 2010;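 active = potentiation over 3 SD above the plate norm, cut at about 30% in these data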
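Primary screen. Calcium kinetics in induced HEK293 T-REx D2 cells: compound pre-addition 180 s, EC20 dopamine, 180 s more.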
D2 ag-1: HTS Assay for Allosteric Agonists of the Human D2 Dopamine Receptor: Primary Screen for Agonists; D(2) dopamine receptor (Homo sapiens), P14416; HEK293 T-REx D2 cells, calcium flux agonist mode; activation, % at 2 µM; 340,000 tested, 0.53% active; AID 485358, 2010;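 active = activation over 3 SD above normal in the single-dose calcium agonist read, cut at about 30% in these data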
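Agonism is scored from calcium flux in a force-coupled, inducible HEK293 cell line expressing D2, read kinetically for 180 s after compound addition against dopamine controls.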
D2 ag-2: Beta-Arrestin HTS for Positive Allosteric Modulators of the Human D2 Dopamine Receptor: Agonists | 360,000 tested, 0.084% active | DiscoveRx PathHunter D2 beta-arrestin, luminescence, 90 min; 100% = 57 uM dopamine signal | D(2) dopamine receptor (Homo sapiens), P14416 | activation, % (test concentration not listed); in the data active = activation above about 40%; inconclusive = between about 15% and that limit
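Agonist mode: compounds alone added to overnight-plated D2 PathHunter cells for 90 min at 37 C, with 57 uM final dopamine (EC100) defining full response. Beta-arrestin recruitment detected by chemiluminescent reagent, read after 1 h at ambient temperature.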
Large screens that a line does not name were inactive.

O=C(CNC(=O)c1cccs1)NCC(=O)OCc1ccc(F)cc1	D2 PAM-2 35.1
CCc1cccc(NC(=O)Nc2cccs2)c1	D2 antag 32.4
O=C(COCc1cc(-c2cccs2)on1)Nc1cccc(Cl)c1Cl	none (no result: D2 antag, D2 PAM-1, D2 ag-2)
CC(C)(C)OC(=O)N1CCNc2ccccc2C1	D2 antag 31
O=C1C2C3CCC(O3)C2C(=O)N1c1cc(OCC(F)F)cc([N+](=O)[O-])c1 (stereo unspecified)	D2 antag 34.8
O=C(c1ccc([N+](=O)[O-])o1)N1CCN(c2nc3c(Cl)cccc3s2)CC1	D2 PAM-1 69
Cc1nc(N2CCOCC2)c(C#N)c2c1COC(C)(C)C2	D2 PAM-2 32.6
O=C(C1COc2ccccc2O1)N1CCN(c2ccccc2)CC1 (stereo unspecified)	D2 antag 41
O=C(Cc1csc(Nc2nc(=S)[nH]c3ccccc23)n1)NCc1ccc(Cl)cc1	none
COc1ccc(CN2CCN(C(=O)c3ccco3)CC2)c(OC)c1OC	D2 PAM-1 60, D2 ag-2 46 (no result: D2 antag, D2 PAM-2, D2 ag-1)
Cc1ccc(S(=O)(=O)Nc2ccc3c(c2)nc(CN2CCCC2)n3C)cc1	D2 antag 72
CCN(CC)CCNC(=O)c1cc2c(-c3ccc(Cl)cc3)nn(C)c2s1	none
Cc1ccc(C)c(CN2C(=O)c3ccccc3S(=O)(=O)c3ccc(C(=O)N4CCCCC4)cc32)c1	none (no result: D2 antag, D2 PAM-1, D2 ag-2)
Cc1ccc(Nc2nc3ccccc3s2)cc1	none
COc1ccc(N2CCN(Cc3cccn3-c3nnc(N4CCN(C5CCCCC5)CC4)s3)CC2)cc1	none (no result: D2 antag, D2 PAM-1, D2 ag-2)
COc1ccc(COCC(O)CN(Cc2ccccc2)C(C)C)cc1OC (stereo unspecified)	D2 antag 31
COc1ccc(COCC(O)CN2CCCCC2)cc1OC (stereo unspecified)	none
CCN(CC)c1ccc2cc(C(C)=O)c(=O)oc2c1	D2 ag-1 35
COCCCNCCCOc1ccc(Cl)cc1Br	none
COC(=O)CC(NS(=O)(=O)c1cccs1)c1ccccc1Cl (stereo unspecified)	D2 antag 34.7
Cc1cccc(C(=O)Nc2ccccc2OCc2cc(=O)n3cc(C)ccc3n2)c1	none (no result: D2 antag, D2 PAM-1, D2 ag-2)
COc1ccc(N(C(=O)/C=C\C(=O)Nc2ccc(C)cc2)C(C(=O)NCc2ccco2)c2ccc(C)cc2)cc1 (stereo unspecified)	none (no result: D2 antag, D2 PAM-1, D2 ag-1, D2 ag-2)
CN(C)CCNC(=O)CN1C(=O)COc2ccc(C(C)(C)C)cc21	D2 antag 36
O=c1c2c(n3cnnc3n1-c1ccccc1)-c1ccccc1CC21CCCCC1	none
O=C(OCC(=O)N1CCCC1=O)c1ccc(O)cc1O	none
COc1ccc(Cl)cc1NC(=O)CN(C)C(=O)c1cn(-c2ccccc2)nc1-c1cccnc1	D2 antag 44
COc1ccccc1C1CCN(Cc2c(C)[nH]c3ccccc23)CC1	D2 antag 56
Cc1cc(OCCCCCN2CCCC2)ccc1Cl	D2 antag 58.8
Cc1c(Cl)c([N+](=O)[O-])nn1CC(=O)NCc1ccco1	D2 antag 42.1
CC1(CC(=O)N/N=C/c2ccc(OCc3ccc(Cl)cc3Cl)cc2)OCCCO1	none
COc1ccc(NC(=O)c2cn(-c3ccccc3)nc2-c2cc3ccccc3o2)cc1	none
COc1ccc(CNC(=O)C2CCN(S(=O)(=O)c3cccc(C(F)(F)F)c3)CC2)cc1	none
COc1ccc(NC(=O)CC2C(=O)N(c3ccc(F)cc3)C(=S)N2NC(=O)c2ccc(Cl)cc2)cc1 (stereo unspecified)	D2 antag 37
CN(Cc1ccccc1)C(=O)Cc1ccccc1	none
Cc1cccc(CCNc2ncnc3onc(-c4ccc(Cl)cc4)c23)c1	none (no result: D2 antag, D2 PAM-1, D2 ag-2)
O=C(/C=C/c1ccc2c(c1)OCO2)NCCSCc1ccc(Cl)cc1	none
COc1ccc(NC(=O)c2ccco2)cc1NC(=O)C(C)(C)Oc1ccc(Cl)cc1	none (no result: D2 antag, D2 PAM-1, D2 ag-2)
Cc1ccccc1CNC(=O)c1ccc(NC(=O)c2nsc3ccccc23)cc1	none (no result: D2 antag, D2 PAM-1, D2 ag-2)
CC1CCN(C(=O)Cn2c(SCC(=O)Nc3ccc(F)cc3)nc3ccccc32)CC1	none (no result: D2 antag, D2 PAM-1, D2 ag-2)
O=C(COC(=O)COc1ccccc1)Nc1ccc(Br)cc1F	none (no result: D2 antag, D2 PAM-2, D2 ag-1)
COc1cccc(Cc2nc3ccccc3nc2SCC(=O)N2CCCc3ccccc32)c1	none (no result: D2 antag, D2 PAM-1, D2 ag-2)
CCOc1ccccc1CNC(=O)CN1C(=O)CCc2cc(S(=O)(=O)N3CCCCC3)ccc21	none (no result: D2 antag, D2 PAM-1, D2 ag-1, D2 ag-2)
OC1CCCCC1Sc1nc2ccccc2s1 (stereo unspecified)	D2 antag 40.1
COc1ccc(C2N(C(=O)C(F)(F)F)C(C)CN2S(=O)(=O)c2ccc(C)cc2)cc1 (stereo unspecified)	D2 antag 34.8
O=c1c2ccccc2[nH]c(=S)n1CCCN1CCN(c2ccccc2)CC1	D2 PAM-1 inconclusive, D2 ag-2 inconclusive
CC(C)c1ccc(NC(=O)Cc2cn(C)c3ccccc23)cc1	D2 antag 48.8
CC(=O)c1cc(-c2ccc(F)cc2)n(CCC(=O)Nc2nc3ccc(C)cc3s2)c1C	none (no result: D2 antag, D2 PAM-1, D2 ag-2)
O=C(c1ccc2c(=O)n3c(nc2c1)CCCCC3)N1CCN(c2ccc(F)cc2)CC1	none
CS(=O)(=O)N1CCC(C(=O)Nc2ccc(OCc3ccccc3)cc2)CC1	D2 antag 45.5
COc1ccccc1C1CCN(Cc2ccc(Cl)c(Cl)c2)CC1	D2 antag 84
Cc1cc(C)cc(N2CC(C(=O)OCC(=O)Nc3cc(C)on3)CC2=O)c1 (stereo unspecified)	D2 PAM-2 40.9
COc1ccc(Cl)cc1NC(=O)CN(C)C(=O)c1cc2c(s1)CCCC2	D2 antag 46
CCC(=O)NCCSc1c[nH]c2ccccc12	none
Cc1[nH]c(=S)[nH]c(=O)c1Cc1ccc(OCC(C)C)cc1	D2 antag 31
NS(=O)(=O)c1ccc(N2CCN(C(=O)C3COc4ccccc4O3)CC2)nc1 (stereo unspecified)	D2 antag 35
NC(=O)c1nsc(C(=O)N(c2ccccc2)C(C(=O)NCc2ccc(F)cc2)c2ccco2)c1N (stereo unspecified)	none (no result: D2 antag, D2 PAM-2, D2 ag-1)
CCc1cccc(OCC(=O)Nc2ccc(C)c(S(=O)(=O)N3CCCCCC3)c2)c1	D2 antag 31
COC(=O)c1ccc(NC(C)C(=O)OC)c([N+](=O)[O-])c1 (stereo unspecified)	D2 antag 42.8
COc1ccccc1OCCn1c(COc2cc(C)ccc2C)nc2ccccc21	none (no result: D2 antag, D2 PAM-1, D2 ag-2)
O=C(COC(=O)CCNS(=O)(=O)c1ccc(Cl)cc1)NCc1ccccc1	none (no result: D2 antag, D2 PAM-2, D2 ag-1)
